# Measurements published in publication PMC11006913.
# Where a chain is given by its changes, count along the chain named.
# What was measured:
# Test in all cases: PBM; 200 nM protein, PBS
# Conditions in all cases: dsDNA, one strand shown
# [1] = biological target: HOXC10 (Homo sapiens, UniProt Q9NYD6 254-340)
# [2] = biological target: T1, PAX4 (Homo sapiens, UniProt O43316 9-242, R200K)
# T1 sequence: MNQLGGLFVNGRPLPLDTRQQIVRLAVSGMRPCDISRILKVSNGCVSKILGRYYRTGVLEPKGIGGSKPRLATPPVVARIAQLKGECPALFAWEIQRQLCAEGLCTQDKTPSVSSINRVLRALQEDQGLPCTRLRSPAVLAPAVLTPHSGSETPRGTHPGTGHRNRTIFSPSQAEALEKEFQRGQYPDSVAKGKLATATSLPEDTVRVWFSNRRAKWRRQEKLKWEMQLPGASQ
# [3] = biological target: T2, PAX4 (Homo sapiens, UniProt O43316 9-242)
# T2 sequence: T1 sequence with K192R
# [4] = biological target: T3, PAX4 (Homo sapiens, UniProt O43316 9-242, R200Q)
# T3 sequence: T1 sequence with K192Q
# [5] = biological target: T4, PAX4 (Homo sapiens, UniProt O43316 9-242, F177V)
# T4 sequence: T1 sequence with F169V, K192R
# [6] = biological target: HOXC10 (Homo sapiens, UniProt Q9NYD6 254-340, K271E)
# [7] = biological target: T5, PAX4 (Homo sapiens, UniProt O43316 9-242, F177Y)
# T5 sequence: T1 sequence with F169Y, K192R
# [8] = biological target: PROP1 (Homo sapiens, UniProt O75360 56-141)
# [9] = biological target: PROP1 (Homo sapiens, UniProt O75360 56-141, R99H)
# [10] = biological target: PROP1 (Homo sapiens, UniProt O75360 56-141, F88S)
# [11] = biological target: T6, PAX4 (Homo sapiens, UniProt O43316 9-242, R227W)
# T6 sequence: T1 sequence with K192R, R219W
# [12] = biological target: HOXD13 (Homo sapiens, UniProt P35453 263-343, T313R)
# [13] = biological target: HOXD13 (Homo sapiens, UniProt P35453 263-343)
# [14] = biological target: HOXA2 (Homo sapiens, UniProt O43364 129-215, R185T)
# [15] = biological target: HOXA2 (Homo sapiens, UniProt O43364 129-215, R185K)
# [16] = biological target: HOXA2 (Homo sapiens, UniProt O43364 129-215, Y150S)
# [17] = biological target: HOXA2 (Homo sapiens, UniProt O43364 129-215)
# [18] = biological target: HOXD13 (Homo sapiens, UniProt P35453 263-343, T313A)
# [19] = biological target: HOXB6 (Homo sapiens, UniProt P17509 132-218, K202E)
# [20] = biological target: MSX2 (Homo sapiens, UniProt P35548 130-214, R199I)
# [21] = biological target: MSX2 (Homo sapiens, UniProt P35548 130-214)
# [22] = biological target: MSX2 (Homo sapiens, UniProt P35548 130-214, F161Y)
# [23] = biological target: HOXB6 (Homo sapiens, UniProt P17509 132-218)
# HOXB6 (Homo sapiens, UniProt P17509 132-218), sequence (P17509 132-218): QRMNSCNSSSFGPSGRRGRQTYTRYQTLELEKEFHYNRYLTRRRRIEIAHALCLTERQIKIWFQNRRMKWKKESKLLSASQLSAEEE
# HOXC10 (Homo sapiens, UniProt Q9NYD6 254-340), sequence (Q9NYD6 254-340): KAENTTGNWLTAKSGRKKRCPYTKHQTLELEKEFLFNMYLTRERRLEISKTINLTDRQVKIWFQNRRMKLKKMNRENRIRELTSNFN
# HOXD13 (Homo sapiens, UniProt P35453 263-343, T313R), sequence (P35453 263-343 T313R): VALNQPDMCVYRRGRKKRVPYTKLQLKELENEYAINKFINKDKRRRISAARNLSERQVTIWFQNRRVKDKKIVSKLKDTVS
# HOXD13 (Homo sapiens, UniProt P35453 263-343), sequence (P35453 263-343): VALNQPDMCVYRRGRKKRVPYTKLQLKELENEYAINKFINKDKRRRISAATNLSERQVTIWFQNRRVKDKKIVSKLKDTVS
# HOXC10 (Homo sapiens, UniProt Q9NYD6 254-340, K271E), sequence (Q9NYD6 254-340 K271E): as the sequence (Q9NYD6 254-340) above, with K18E counted along it
# HOXD13 (Homo sapiens, UniProt P35453 263-343, T313A), sequence (P35453 263-343 T313A): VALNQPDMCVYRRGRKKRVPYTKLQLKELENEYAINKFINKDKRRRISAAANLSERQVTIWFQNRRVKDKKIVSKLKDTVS
# PROP1 (Homo sapiens, UniProt O75360 56-141, F88S), sequence (O75360 56-141 F88S): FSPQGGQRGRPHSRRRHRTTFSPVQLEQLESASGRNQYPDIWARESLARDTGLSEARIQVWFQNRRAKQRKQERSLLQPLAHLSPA
# HOXB6 (Homo sapiens, UniProt P17509 132-218, K202E), sequence (P17509 132-218 K202E): as the sequence (P17509 132-218) above, with K71E counted along it
# PROP1 (Homo sapiens, UniProt O75360 56-141), sequence (O75360 56-141): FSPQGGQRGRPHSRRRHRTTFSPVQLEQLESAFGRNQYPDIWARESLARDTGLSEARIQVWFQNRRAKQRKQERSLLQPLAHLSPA
# PROP1 (Homo sapiens, UniProt O75360 56-141, R99H), sequence (O75360 56-141 R99H): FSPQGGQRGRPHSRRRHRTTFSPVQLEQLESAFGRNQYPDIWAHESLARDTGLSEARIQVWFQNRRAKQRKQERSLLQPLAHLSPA
# MSX2 (Homo sapiens, UniProt P35548 130-214), sequence (P35548 130-214): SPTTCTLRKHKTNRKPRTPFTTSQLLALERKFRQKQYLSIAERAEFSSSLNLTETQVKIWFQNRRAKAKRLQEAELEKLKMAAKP
# MSX2 (Homo sapiens, UniProt P35548 130-214, R199I), sequence (P35548 130-214 R199I): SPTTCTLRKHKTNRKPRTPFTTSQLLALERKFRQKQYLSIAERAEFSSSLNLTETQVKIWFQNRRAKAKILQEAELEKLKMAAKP
# HOXA2 (Homo sapiens, UniProt O43364 129-215, Y150S), sequence (O43364 129-215 Y150S): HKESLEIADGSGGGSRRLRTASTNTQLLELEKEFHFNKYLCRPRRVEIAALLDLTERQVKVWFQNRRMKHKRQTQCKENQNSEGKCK
# HOXA2 (Homo sapiens, UniProt O43364 129-215), sequence (O43364 129-215): as the sequence (O43364 129-215 Y150S) above, with S22Y counted along it
# HOXA2 (Homo sapiens, UniProt O43364 129-215, R185T), sequence (O43364 129-215 R185T): as the sequence (O43364 129-215 Y150S) above, with S22Y, R57T counted along it
# MSX2 (Homo sapiens, UniProt P35548 130-214, F161Y), sequence (P35548 130-214 F161Y): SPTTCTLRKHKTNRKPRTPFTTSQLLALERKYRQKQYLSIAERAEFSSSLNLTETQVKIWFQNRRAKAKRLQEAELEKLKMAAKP
# HOXA2 (Homo sapiens, UniProt O43364 129-215, R185K), sequence (O43364 129-215 R185K): as the sequence (O43364 129-215 Y150S) above, with S22Y, R57K counted along it
sequence,measurement,setting,value
CTCCCCCC,binding signal,[1],"9.99 upbm affinity estimate (log intensity, higher = more binding, comparable within an allelic series)"
same,binding signal,[2],"9.31 upbm affinity estimate (log intensity, higher = more binding, comparable within an allelic series)"
same,binding signal,[3],"9.32 upbm affinity estimate (log intensity, higher = more binding, comparable within an allelic series)"
same,binding signal,[4],"9.28 upbm affinity estimate (log intensity, higher = more binding, comparable within an allelic series)"
same,binding signal,[5],"9.04 upbm affinity estimate (log intensity, higher = more binding, comparable within an allelic series)"
same,binding signal,[6],"9.94 upbm affinity estimate (log intensity, higher = more binding, comparable within an allelic series)"
same,binding signal,[7],"9.19 upbm affinity estimate (log intensity, higher = more binding, comparable within an allelic series)"
same,binding signal,[8],"6.67 upbm affinity estimate (log intensity, higher = more binding, comparable within an allelic series)"
same,binding signal,[9],"6.5 upbm affinity estimate (log intensity, higher = more binding, comparable within an allelic series)"
same,binding signal,[10],"5.95 upbm affinity estimate (log intensity, higher = more binding, comparable within an allelic series)"
same,binding signal,[11],"9.13 upbm affinity estimate (log intensity, higher = more binding, comparable within an allelic series)"
AACAATCA,binding signal,[1],"10.9 upbm affinity estimate (log intensity, higher = more binding, comparable within an allelic series)"
CAATATGG,binding signal,[1],"10.7 upbm affinity estimate (log intensity, higher = more binding, comparable within an allelic series)"
same,binding signal,[12],"10 upbm affinity estimate (log intensity, higher = more binding, comparable within an allelic series)"
same,binding signal,[13],"10.5 upbm affinity estimate (log intensity, higher = more binding, comparable within an allelic series)"
CGCCCCCC,binding signal,[1],"9.91 upbm affinity estimate (log intensity, higher = more binding, comparable within an allelic series)"
same,binding signal,[14],"6.85 upbm affinity estimate (log intensity, higher = more binding, comparable within an allelic series)"
same,binding signal,[15],"9.91 upbm affinity estimate (log intensity, higher = more binding, comparable within an allelic series)"
same,binding signal,[6],"9.87 upbm affinity estimate (log intensity, higher = more binding, comparable within an allelic series)"
same,binding signal,[16],"10.3 upbm affinity estimate (log intensity, higher = more binding, comparable within an allelic series)"
same,binding signal,[17],"6.92 upbm affinity estimate (log intensity, higher = more binding, comparable within an allelic series)"
CCCCGGGC,binding signal,[1],"9.93 upbm affinity estimate (log intensity, higher = more binding, comparable within an allelic series)"
same,binding signal,[12],"9.37 upbm affinity estimate (log intensity, higher = more binding, comparable within an allelic series)"
same,binding signal,[13],"9.35 upbm affinity estimate (log intensity, higher = more binding, comparable within an allelic series)"
same,binding signal,[6],"9.89 upbm affinity estimate (log intensity, higher = more binding, comparable within an allelic series)"
same,binding signal,[18],"9.35 upbm affinity estimate (log intensity, higher = more binding, comparable within an allelic series)"
TGTTACAA,binding signal,[1],"10.6 upbm affinity estimate (log intensity, higher = more binding, comparable within an allelic series)"
TTACACAA,binding signal,[1],"10.5 upbm affinity estimate (log intensity, higher = more binding, comparable within an allelic series)"
GGCTAGCC,binding signal,[1],"9.92 upbm affinity estimate (log intensity, higher = more binding, comparable within an allelic series)"
same,binding signal,[19],"8.91 upbm affinity estimate (log intensity, higher = more binding, comparable within an allelic series)"
same,binding signal,[20],"9.46 upbm affinity estimate (log intensity, higher = more binding, comparable within an allelic series)"
same,binding signal,[12],"9.4 upbm affinity estimate (log intensity, higher = more binding, comparable within an allelic series)"
same,binding signal,[13],"9.37 upbm affinity estimate (log intensity, higher = more binding, comparable within an allelic series)"
same,binding signal,[6],"9.98 upbm affinity estimate (log intensity, higher = more binding, comparable within an allelic series)"
same,binding signal,[21],"9.52 upbm affinity estimate (log intensity, higher = more binding, comparable within an allelic series)"
same,binding signal,[18],"9.39 upbm affinity estimate (log intensity, higher = more binding, comparable within an allelic series)"
same,binding signal,[22],"9.51 upbm affinity estimate (log intensity, higher = more binding, comparable within an allelic series)"
same,binding signal,[23],"8.87 upbm affinity estimate (log intensity, higher = more binding, comparable within an allelic series)"
GGGGGGAA,binding signal,[1],"10 upbm affinity estimate (log intensity, higher = more binding, comparable within an allelic series)"
same,binding signal,[19],"9 upbm affinity estimate (log intensity, higher = more binding, comparable within an allelic series)"
same,binding signal,[6],"9.95 upbm affinity estimate (log intensity, higher = more binding, comparable within an allelic series)"
same,binding signal,[8],"6.74 upbm affinity estimate (log intensity, higher = more binding, comparable within an allelic series)"
same,binding signal,[9],"6.57 upbm affinity estimate (log intensity, higher = more binding, comparable within an allelic series)"
same,binding signal,[10],"6.2 upbm affinity estimate (log intensity, higher = more binding, comparable within an allelic series)"
same,binding signal,[23],"9.07 upbm affinity estimate (log intensity, higher = more binding, comparable within an allelic series)"
AGGGAGGC,binding signal,[1],"9.98 upbm affinity estimate (log intensity, higher = more binding, comparable within an allelic series)"
same,binding signal,[2],"9.2 upbm affinity estimate (log intensity, higher = more binding, comparable within an allelic series)"
same,binding signal,[3],"9.2 upbm affinity estimate (log intensity, higher = more binding, comparable within an allelic series)"
same,binding signal,[4],"9.17 upbm affinity estimate (log intensity, higher = more binding, comparable within an allelic series)"
same,binding signal,[5],"9.02 upbm affinity estimate (log intensity, higher = more binding, comparable within an allelic series)"
same,binding signal,[6],"10 upbm affinity estimate (log intensity, higher = more binding, comparable within an allelic series)"
same,binding signal,[7],"9.16 upbm affinity estimate (log intensity, higher = more binding, comparable within an allelic series)"
same,binding signal,[11],"9.18 upbm affinity estimate (log intensity, higher = more binding, comparable within an allelic series)"
